Test results taken from the supplement of paper PMC6555819.

Tested on: RARb:RXRa (NR concentration 270 nM, RXRa partner concentration 90 nM)
Assay: PBM binding z-score (relative to random genomic background probes); higher = stronger binding; sequences stand for … in GC…GCGATTGACAGCGTAGAATGAAGG
Outline: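 On custom Agilent 4×180K arrays, double-stranded probes with 34-nt variable regions carried direct-repeat seeds, single-nucleotide variants, half-site ablations or random human genomic background. Ligand-free nuclear receptor dimers were applied for 1 h, and binding was read with antibodies against each partner (one per run). Binding z-scores come from regression-normalized fluorescence, with the random background probes as reference.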

Sequence | PBM binding z-score
CGTCCAAGGTCGTAGGAGGTCAGTGAAGACAGAT | 3.82
TCTGCTAGGTCAACGATGATCAGCTAATCTGCTA | 3.99
TCAAATAGGTAAAGGTGAAAGTCGAACGATATGA | 2.28
TCTATTAGTTGATTAGGGCAACTGAAACAGCGGA | 0.768
AGAATGAGGTAATACGTAGATCAGGGAAGAAAGT | 0.0493
ACTATTAGTTGACTTAGGACAACCGATACGACGC | 0.665
AGTCAAAGTTCAGGACGAAGTAACGTAAAGCACG | 4.2
TCTTGTAGATCAAGGGTTAAGAAAGCCGAAGCCT | 0.694
CGAACTAGGTCGGAACAGGACAGTGAAGGATGAT | 0.543
AGAACGAGGGCAATAAGTTGATAGCACGGGTGGC | 1.84
AGAACGATGGCACGCTGAGTTGATAGCAGAGTAG | -0.628
GATACAGGGTCAGCTAGAGGACAGAGTATGGAAA | 4.34
TCATATAGGTAAATGCTAGGTGAAAGTGCGATCT | 0.649
GCTAGTTGGTCAGTAAAAGGTCAGACACCGGTCG | 3.71
AGAATGAGGTTACCAAACATCAGGGAAACGCTTG | 1.82
ACTCGGAAGACAAAGGTCAGAGCTACGCCAGTGA | 4.07
ACAGACAGGTTAGTGAAGGTAACTCAGCTGGACG | 0.755
TCTATTAGTTGACTAGGGCAACCGAAACAGCGGA | 0.994
ACTAGCAGGCCAAGTTTGGGTCACTTAAACAAAG | 1.91
CCTACTGGGCCACGAAAGCTCATTGATTCAGTGA | -0.0436

Sequence | PBM binding z-score
ACTAGCAGGCCAGGTTTGGGTCACTCAAACAAAG | 1.32
TAGCCTACGTCAGATCGGGCCAGTATACGCTATA | -0.507
TAGCCTAGGTCATTCAGGGGCCAGTTTAGAAAGC | 3.61
CTCGAAAGGTCGTGCTCACGTGAGTATACCAAAC | 3.92
GCTCGGAGGACAAGGTCAGAGCATTGTCCGTAGA | 3.38
TAGCCTAGGTCAGATCGGGCAAGTATACGCTATA | 2.99
CAAACTAGGTCAAGGTCATAGTCGGTTTGTGCCA | 4.97
TTACCAAGGTGAAGGTCCTTGATCCCTCTGTAGA | 1.75
CGAACGAGGGCATGAGTTGACAGCAAATGCCGAT | 2.21
ATCGAAAGGTCGAACGTGAGTATACCCACCCGAA | 3.75
TCTGCTAGGTCAGCTGGTCAGCTAACGAGCTGCC | 3.64
GATACAGGGTCAGCCAGAGGCCAGAGTATGGAAA | 4.19
GCTATTAGTTGAAAGGGCAACCCAATGATTCTCG | 2.08
GCGACTGGGGCATCAGCAGTTTACCATAACTTAA | 0.388
ATATGAAGGTTACATCCGGGTCATTCAGGCTATG | 3.16
CGTCAAAGATCAACTAAGGTAACGTAAAGCACGC | 0.548
AGATTGAGGTTAAGATCAGGGAAACAGAATACAT | 2.08
GATACAGGGTCAAGGCCAGCGTACGCGTATTGAT | 4.52
AGTACGAGGGCACGCTGAGTTGATAGCAGAGTAG | 2.64
TGAATGAGGTTAAAGATCCGGGAACGTGGCGTCG | 1.72
